Screening data from PubChem BioAssay.
HTR5A inv ctr = HTR5A inverse agonists in luminescence cell assay, primary screen, counter-screen for OPRM1-OPRD1 heterodimer inverse agonist project, full-deck HTS | 340,000 tested, 0.083% active | HTR5A cell line, inverse agonism | inhibition, % at 9.3 µM; in the data active means inhibition mostly above about 23%, no sharp cut-off; inactive means mostly below about 18%;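 further: 0% = cells with DMSO and 100% = no-cell wells with DMSO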
MOR-DOR inv ag = inverse agonists of MOR-DOR heterodimerization, primary screen, cell-based, luminescence; cell-based MOR-DOR heterodimer luminescence, inverse agonism; 340,000 tested, 0.21% active; Mu-type opioid receptor (Homo sapiens) + Delta-type opioid receptor (Homo sapiens), …; inhibition, % at 9.3 µM; in the data active means inhibition above about 22%, passing the limit was not always enough;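 further: 0% = cells with DMSO and 100% = wells without cells with DMSO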
HTR5A ag ctr = HTR5A agonists in luminescence cell assay, primary screen, counter-screen for OPRM1-OPRD1 heterodimer agonist project, full-deck HTS. cell-based. 340,000 tested, 0.61% active. 5-hydroxytryptamine receptor 5A (Homo sapiens), P47898. AID 504692, 2011. activation, % at 9.3 µM; in the data active means activation mostly above about 9.5%, no sharp cut-off; inactive means mostly below about 7.6%;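 further: 0% = cells with vehicle only and 100% = reference agonist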
MOR-DOR ag = agonists of OPRM1-OPRD1 heterodimerization, primary screen, cell-based, luminescence; Mu-type opioid receptor (Homo sapiens) + Delta-type opioid receptor (Homo sapiens), …; cells; activation, % at 9.3 µM; 340,000 tested, 0.3% active; in the data active means activation above about 18%;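 further: 0% = vehicle-treated cells and 100% = reference agonist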
p-CIP stab down = p/CIP-EGFP fusion destabilizers, primary screen, fluorescence, F442A cells; Q05BA5; 16 h; decrease of EGFP signal, % at 10 µM; 290,000 tested, 0.01% active;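 active means EGFP signal decrease of at least 30% at 10 µM or well 3 SD below plate mean, unless failing retest; inactive means the rest, including hits failing retest or dose response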
MIN6 prolif-1 = inducers of MIN6 beta-cell proliferation, primary screen, ATP luminescence, uHTS; MIN6 cells proliferation, ATPlite luminescence, 48 h; cells starved in 0.2% serum; 100% = growth in 10% serum; proliferation, % at 10 µM; 330,000 tested, 0.29% active; AID 2380, 2010;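 active means compounds whose signal lies at least 3.5 SD above the mean of all wells on their plate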;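 further: 0% = DMSO-treated cells in low-serum medium and 100% = 10% serum control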
MIN6 prolif-2 = inducers of beta-cell proliferation in MIN6, confirmation, MIN6 cells, mouse; shares compounds with MIN6 prolif-1; ATPlite luminescence, 48 h; cells kept in 0.2% serum; scaled between 0.2% and 10% serum; proliferation increase, % at 50 µM; 920 tested, under 10 active; AID 463095, 2010;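 active means proliferation increase above 40% at any of the four tested concentrations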
Starred values were filed as active, the others as inactive; / = no result shown. Compounds with a hit are over-represented: about 1.4% of the library has one in this group of screens.

SMILES | HTR5A inv ctr | MOR-DOR inv ag | HTR5A ag ctr | MOR-DOR ag | p-CIP stab down | MIN6 prolif-1 | MIN6 prolif-2
c1ccc2c(c1)OCC(c1csc3ncnc(N4CCOCC4)c13)O2 (stereo unspecified) | -8 | -15 | 4 | 3 | -9 | 5.3* | -4
O=C(N/N=C/c1ccccn1)c1ccc2nc[nH]c2c1 | / | / | / | / | 5 | 7.8* | 1
COc1ccc(COC(=O)C2=C(C)NC(=O)NC2c2ccc(OC)c(OC)c2)cc1 (stereo unspecified) | 6 | 10 | -2 | -2 | -2 | 6.2* | 3
CN(C)c1ncc(CN2CCC(CO)(CCCc3ccccc3)CC2)s1 | 18 | 3 | 3 | -1 | 2 | 7.3* | -3
Fc1ccccc1NC(=S)N1CCN(Cc2ccc3c(c2)OCO3)CC1 | -5 | 8 | 12* | -2 | 2 | 7.4* | -2
COCCCn1c(-c2ccc(OC)cc2)nc2c1c(=O)[nH]c(=O)n2Cc1ccccc1 | 5 | 19 | -4 | -3 | -5 | 0.0* | -4
CCc1ccc(OCC(=O)Nc2ccc(S(=O)(=O)Nc3ccccn3)cc2)cc1 | 0 | 0 | 0 | 0 | -9 | 0 | /
O=S(=O)(c1cnccc1N1CCN(/N=C/c2ccccc2)CC1)N1CCCCC1 | 8 | 6 | -2 | -1 | -12 | 5.6* | 0
C(=N\Nc1nc(Nc2ccccc2)nc(N2CCOCC2)n1)/c1c[nH]c2ccccc12 | / | / | / | / | -30 | -6 | /
C=CCn1c(SCC(=O)Nc2ccccc2C)nc2sc(C)c(C)c2c1=O | -20 | -16 | 1 | 3 | 4 | -2 | /
COC(=O)c1sccc1NC(=O)c1ccc(OC)cc1OC | -3 | 3 | 1 | -1 | -12 | 7.8* | -3
O=C(NCc1cccnc1)c1cccn1-c1ncc(C(F)(F)F)cc1Cl | 4 | 5 | -1 | -1 | 2 | 8.8* | -1
CC(C)n1c(N2CCN(C(=O)NCc3ccccc3)CC2)nc2ccccc21 | -34 | 9 | 10* | -2 | -9 | 8.4* | -3
Cc1cc(C)nc(NC(=NCCc2c[nH]c3ccccc23)NC(=O)c2ccco2)n1 | -53 | -14 | 19 | 2 | -8 | 12* | -5
O=C(CSc1nnc(CNC(=O)c2cccs2)o1)Nc1cccc(C(F)(F)F)c1 | 16 | 6 | 4 | -1 | 0 | 5.1* | -1
OCCC1CN(Cc2ccccc2O)CCN1CCc1ccccc1 (stereo unspecified) | -17 | -15 | -3 | 3 | -7 | 7.9* | -3
CNC1=C(N(C(C)=O)c2ccc(Br)cc2)C(=O)c2ccccc2C1=O | 9 | -30 | 2 | 6 | -22 | / | /
O=S(=O)(c1ccc(Br)cc1F)N1CCC(O)CC1 | 3 | 10 | -1 | -2 | / | / | /
CC(=O)N1CCN(S(=O)(=O)c2cccc(C(=O)NCc3ccc(F)cc3)c2)CC1 | -22 | 14 | 5 | -3 | / | 2 | /
Cc1ccc(N(CC(=O)NCc2ccccn2)S(=O)(=O)c2ccccc2)cc1C | -15 | -14 | 3 | 2 | -15 | 9.0* | 2
CCOc1ccc(-n2cnnn2)cc1S(=O)(=O)Nc1c(C)cccc1C | -1 | 12 | 1 | -2 | -6 | 6.1* | 1
CC1(C)Cc2cccc(OCC(=O)Nc3ccccc3F)c2O1 | -7 | 0 | 3 | 0 | / | 15* | -5
Cc1onc(-c2ccccc2)c1C(=O)NNC(=S)NC(=O)/C=C/c1ccccc1 | 25 | 20 | -10 | -4 | -9 | 0 | /
C/C(=N/Nc1ncc(C(F)(F)F)cc1Cl)c1ccncc1 | / | / | / | / | -5 | 7.8* | -3
Cn1c(=N)n(CC(=O)O)c2ccccc21 | 13 | -2 | 0 | 1 | 2 | 5.8* | 0
